Records with an inconclusive call do not appear. Entries that show only a call come without a potency. Activity calls are given as the source filed them. The call rests on the fitted dose curve; in most records, active means well fitted cell-killing curve with a large enough effect; inconclusive means small, poorly fitted or top-dose-only effect; inactive means flat fitted curve, though single readings scatter.
experiment: Quantitative highthroughput screen to assess conditional lethalithy of P12 Ichikawa cells grown in RPMI1640 with dialyzed fetal bovine serum (RPMI+ds) (AID 1963880); conditions: ATP luminescence, 48 h; Potency: P12-Ichikawa viability; series mostly up to 45.8 µM; further: nearly all actives have a fitted effect of over 35% in size
From the text: Assay Provider: Jason Cantor Ph.D.
Department of Biochemistry
University of Wisconsin-Madison, Madison, WI, USA
Chemical screening studies have identified drug sensitivities across hundreds of cancer cell lines but most putative therapeutics fail to translate. Discovery and development of drug candidates in models that more accurately reflect nutrient levels in human blood is a major challenge. Here we performed high-throughput screens in conventional versus Human Plasma-Like Medium (HPLM) to identify compounds that were "missed" when screening using the artificial culture condition. Sets of conditional anticancer compounds spanned phases of clinical development and included non-oncology drugs were assessed. […] We also traced conditional phenotypes for several chemotherapeutics to availability of HPLM-specific metabolites and confirmed others for compounds whose reported targets are encoded by nonessential genes. Our findings establish generalizable strategies for exploiting conditional lethality in HPLM to reveal therapeutic candidates and mechanisms of action in cancer cells.
Described herein are the results of each viability screens against three cell lines: NOMO1 (an acute myeloid leukemia cell line); P12-Ichikawa (a T-cell acute lymphoblastic leukemia); and SEM (a B-cell ALL). Each assay was screened using 3 different cell culture media: homemade human plasma-Like medium with 10% dialyzed fetal bovine serum (HPLM+ds); RPMI1640 with 10% untreated FBS and 5mM glucose (RPMI+s); and RPMI1640 with 10% dialyzed fetal bovine serum and 5 mM glucose (RPMI+ds).
PROTOCOL TABLE (as described by Inglese J, Shamu CE and Guy RK. 2007)
SEQUENCE No. (e.g., 1, 2, 3, etc.); […] (e.g., Cells, Incubation, Reagent, etc.); VALUE and DESCRIPTION.
1; Cells; 5 uL; white, solid bottom 1536-well Greiner assay plate.
2; Compounds; 23 nL; Kalypsis pin tool (Wako USA) equipped with a 1536-well pin head to transfer to the assay plates.
3; Incubation; 48 hours; 37C incubation.
4; Reagent; 3 uL; CellTiter Glo (Promega).
5; Incubation; 5 min, room temperature
6; Detection; Luminescence, Viewlux PerkinElmer.
NOTES (numbers refer to Sequence numbers above)
1. Briefly, 5 ul of cell reagent was dispensed using a Multidrop Combi Dispenser. The NOMO1 and SEM cells were plated at 500 cells/well and the P12-Ichikawa line at 1000 cells/well.
2. After seeding the cells, 23 nL of MIPE 4.1 library compounds (in DMSO) were added to each plate using a Kalypsys 1536 Pintool dispenser. Bortezomib at final concentration of […] and DMSO were added to each plate as positive and negative controls respectively. For each screen, MIPE 4.1 compounds were added over an eleven-point concentration range […] in 3-fold dilutions.
3. Each plate was covered with a stainless steel gasketed lid to prevent evaporation and incubated for 48 hour at 37C, 95% relative humidity, and 5% CO2.
4-5. Three microliter CellTilter-GloTM luminescent substrate mix (Promega) reagent was added to the assay plate and incubated at room temperature for 5 min.
6. The luminescence signal was measured using a ViewLux (PerkinElmer) multiplate reader with a 2 second exposure time per plate. Data for each compound were normalized as percent viability such that measurements for DMSO and the empty well controls in each plate were defined as 100% and 0%, respectively.
Potency means the concentration at half of the fitted maximal effect.

Q: For `CC(=O)N(C)c1cccc(-c2ccnc3c(C(=O)c4cccs4)cnn23)c1`, which Potency is on record?
A: The Potency was “inactive”.

Q: With `CC(C)(O)C=CC(=O)[C@](C)(O)[C@H]1[C@H](O)C[C@]2(C)[C@@H]3CC=C4[C@@H](C=C(O)C(=O)C4(C)C)[C@]3(C)C(=O)C[C@@]12C` as the molecule, how does the Potency read?
A: Its Potency is 0.166 µM (active).

Q: For `C#C[C@]1(O)C=C[C@@H]2[C@@H]3CCC4=CC(=O)CC[C@@H]4[C@H]3CC[C@@]21CC`, which Potency is on record?
A: The Potency was “inactive”.

Q: Which Potency does the source give for `O=C(NCC1CCOCC1)c1cnc(Nc2ccc(Cl)cc2Cl)nc1C(F)(F)F` here?
A: Its Potency is “inactive”.

Q: For `CN(C)[C@@H]1C(=O)C(C(N)=O)=C(O)[C@@]2(O)C(=O)C3=C(O)c4c(O)cccc4[C@@](C)(O)[C@H]3C[C@@H]12`, which Potency is on record?
A: Its Potency is “inactive”.

Q: Which Potency does the source give for `COc1ccc(C(=O)c2c(C)n(CCN3CCOCC3)c3cc(I)ccc23)cc1` here?
A: The Potency was 8.33 µM (active).

Q: With `CCOP(=O)(OCC)C(C)NC(=O)N(CCCl)N=O` (stereo not given) as the molecule, how does the Potency read?
A: The Potency was “inactive”.

Q: Which Potency does the source give for `Cc1[nH]nc2ccc(-c3cncc(OC[C@@H](N)Cc4c[nH]c5ccccc45)c3)cc12` here?
A: The Potency was 1.05 µM (active).

Q: Which Potency does the source give for `c1cc2c(cc1[C@H]1OC[C@H]3[C@H]1CO[C@H]3c1ccc3c(c1)OCO3)OCO2` here?
A: Its Potency is “inactive”.

Q: With `CN(C)CCN(C)CCc1ccc(Cl)c(Cl)c1` as the molecule, how does the Potency read?
A: The Potency was “inactive”.

Q: Which Potency does the source give for `CN1C(=O)COc2c(C(=O)NC3CN4CCC3CC4)cc(Cl)cc21` (stereo not given) here?
A: The Potency was “inactive”.

Q: Which Potency does the source give for `CC(C)(O)C(=O)Nc1ccc([N+](=O)[O-])c(C(F)(F)F)c1` here?
A: Its Potency is 16.6 µM (active).

Q: With `CCOC(=O)c1cncn1[C@H](C)c1ccccc1` as the molecule, how does the Potency read?
A: Its Potency is “inactive”.

Q: For `CCOc1ccccc1-n1c(C(C)N2CCN(C(=O)COc3ccc(Cl)cc3)CC2)nc2ccccc2c1=O` (stereo not given), which Potency is on record?
A: Its Potency is 1.05 µM (active).

Q: For `CCCC(C)(COC(N)=O)COC(=O)NC(C)C` (stereo not given), which Potency is on record?
A: Its Potency is “inactive”.

Q: For `CSCC[C@@H](NC(=O)[C@@H](Cc1ccccc1)NC(=O)CNC(=O)CNC(=O)[C@@H](N)Cc1ccc(O)cc1)C(=O)O`, which Potency is on record?
A: The Potency was “inactive”.

Q: Which Potency does the source give for `CC(C)c1cccc(C(C)C)c1O` here?
A: Its Potency is “inactive”.

Q: For `O=C(Oc1ccc([N+](=O)[O-])cc1)N1CCC(C(O)(c2ccc3c(c2)OCO3)c2ccc3c(c2)OCO3)CC1`, which Potency is on record?
A: Its Potency is “inactive”.

Q: Which Potency does the source give for `CN1CCN(c2ccc([N+](=O)[O-])c3no[n+]([O-])c23)CC1` here?
A: Its Potency is “inactive”.

Q: With `C#CCN(C)[C@H](C)Cc1ccccc1` as the molecule, how does the Potency read?
A: The Potency was “inactive”.

Q: For `C[C@]12COC(=O)C[C@@H]1CC[C@@H]1[C@H]2CC[C@@]2(C)[C@H]1CC[C@]2(C)O`, which Potency is on record?
A: The Potency was “inactive”.

Q: Which Potency does the source give for `CC(C)(C)[C@]1(O)C[C@@H]2OC(=O)C[C@@]23C(=O)O[C@@H]2OC(=O)[C@H](O)C213` (stereo not given in full) here?
A: The Potency was “inactive”.

Q: Which Potency does the source give for `C[C@](O)(CS(=O)(=O)c1ccc(F)cc1)C(=O)Nc1ccc(C#N)c(C(F)(F)F)c1` here?
A: The Potency was “inactive”.

Q: Which Potency does the source give for `C[C@@H]1[C@H](O)[C@@H](C)C=CC=CCCC=CC=CC=CC=C[C@H](O[C@H]2O[C@@H](C)[C@H](O)[C@@H](N)[C@@H]2O)CC2O[C@](O)(C[C@@H](O)[C@H](O)CC[C@@H](O)C[C@@H](O)C[C@@H](O)CC(=O)O[C@H]1C)C[C@H](O)[C@H]2C(=O)O` here?
A: Its Potency is “inactive”.

Q: With `CC(NC(C)(C)C)C(=O)c1cccc(Cl)c1` (stereo not given) as the molecule, how does the Potency read?
A: Its Potency is “inactive”.

Q: With `C[C@]12Cc3cn[nH]c3C[C@@H]1CC[C@@H]1[C@H]2CC[C@@]2(C)[C@H]1CC[C@]2(C)O` as the molecule, how does the Potency read?
A: The Potency was “inactive”.

Q: With `CN1C(=O)CCS(=O)(=O)C1c1ccc(Cl)cc1` (stereo not given) as the molecule, how does the Potency read?
A: The Potency was “inactive”.

Q: Which Potency does the source give for `CC(C)(C)c1cc(C=C(C#N)C#N)cc(Br)c1O` here?
A: The Potency was “inactive”.

Q: For `CC[C@@]1(O)C(=O)OCc2c1cc1n(c2=O)Cc2cc3ccccc3nc2-1`, which Potency is on record?
A: The Potency was 0.0209 µM (active).

Q: Which Potency does the source give for `C=C[C@@H]1CN2CCC1C[C@@H]2[C@@H](O)c1ccnc2ccccc12` (stereo not given in full) here?
A: The Potency was “inactive”.

Q: With `COc1ccc2c(c[n+](C)c3c4cc5c(cc4ccc23)OCO5)c1OC` as the molecule, how does the Potency read?
A: The Potency was 14.8 µM (active).

Q: For `O=C1CC[C@@]2(O)[C@H]3Cc4ccc(O)c5c4[C@@]2(CCN3CC2CC2)[C@H]1O5`, which Potency is on record?
A: Its Potency is “inactive”.

Q: For `Cc1ccccc1-n1c(Cn2ncc3c(N)ncnc32)nc2cccc(C)c2c1=O`, which Potency is on record?
A: Its Potency is 3.32 µM (active).

Q: Which Potency does the source give for `O=c1[nH]c2ccccc2n1C1CCN(Cc2ccc(-c3[nH]c4cc5ncnc5cc4nc3-c3ccccc3)cc2)CC1` here?
A: Its Potency is “inactive”.

Q: For `CC1=C2C[C@@H]3[C@@H](CC=C4C[C@@H](O)CC[C@@]43C)[C@@H]2CC[C@]12O[C@H]1C[C@H](C)CN[C@H]1[C@H]2C`, which Potency is on record?
A: Its Potency is “inactive”.

Q: Which Potency does the source give for `Cc1nc(-c2ccc(-c3ccc(C(=O)N4CCc5cc6c(cc54)C4(CCN(C)CC4)CO6)cc3)c(C)c2)no1` here?
A: The Potency was “inactive”.

Q: With `Cc1ncc(OC[C@@]2(c3cccc(F)c3)C[C@H]2C(=O)Nc2ccc(F)cn2)c(C)n1` as the molecule, how does the Potency read?
A: Its Potency is “inactive”.

Q: With `C[C@H]([C@H](O)CCC(C)(C)O)[C@H]1CC[C@@]2(O)C3=CC(=O)[C@@H]4C[C@@H](O)[C@@H](O)C[C@]4(C)[C@@H]3CC[C@]12C` as the molecule, how does the Potency read?
A: The Potency was “inactive”.

Q: For `CC(C)N(CCNC(=O)CN1CCCC1=O)C(C)C`, which Potency is on record?
A: Its Potency is “inactive”.

Q: Which Potency does the source give for `CC[C@@H]1[C@@H](C)O[C@@](O)([C@@H](C)[C@H](O)[C@H](C)[C@H]2OC(=O)C=CC=C[C@@H](C)[C@@H]([C@@H](C)[C@@H](O)[C@H](C)[C@@]3(O)C[C@H](O[C@H]4C[C@H](O)[C@H](O)[C@H](C)O4)[C@H](CC)[C@@H](C)O3)OC(=O)C=CC=C[C@@H]2C)C[C@H]1O[C@H]1C[C@H](O)[C@H](O)[C@H](C)O1` here?
A: Its Potency is 3.32 µM (active).
